Data as given in PubChem BioAssay (NCATS).
Results filed as inconclusive are left out. A number with no mark means an inactive call. Active and inactive are the calls of the source. Calls come from the whole dose curve; as a rule, active = well fitted cell-killing curve with a large enough effect; inconclusive = small, poorly fitted or top-dose-only effect; inactive = flat fitted curve, though single readings scatter.

Assay: qHTS of pediatric cancer cell lines to identify multiple opportunities for drug repurposing: Primary screen for control Hh wild type fibroblast cells (AID 1347106);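 note: a drop in luminescence marks cytotoxicity and a rise apparent proliferation; nearly all actives have a fitted effect of over 55% in size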
Settings: Hh wild-type fibroblast viability, CellTiter-Glo luminescence, 48 h; series mostly up to 46 µM; activity change, negative = cytotoxic: at the top concentration
Description: Drug repurposing or repositioning has been offered as a strategy for drug development in oncology programs. This approach has special potential for childhood cancers and other rare or orphan diseases, where the expected return on new drug development has been a disincentive to pharmaceuticals.
In this project we exploit the poly-pharmacology of drugs to discover new indications via phenotypic screening of a panel of 19 well-characterized cell lines derived from solid tumors seen in children and adolescents. The goal is to identify approved drugs with previously unrecognized anticancer properties that has the potential to reveal new mechanisms and biological processes involved in carcinogenesis or drug resistance. We employed a titration-based paradigm (quantitative high-throughput screening or qHTS), where all compounds were tested at multiple concentrations for their effect on cell viability. Concentration-response curves (CRCs) were derived directly from the primary screen, and both potency and efficacy values were used to identify compounds with robust bioactivity profiles. We screened the NIH Chemical Genomics Center (NCGC) Pharmaceutical Collection (NPC) and Mechanism Interrogation Plate (MIPE) small molecule collections of approved and investigational compounds against these cell lines; and measured metabolically active cells after 48 hours of compound treatment as a proxy for cell viability.
Assay Submitter: Nathalia J. Martinez, National Center for Advancing Translational Sciences, National Institutes of Health, Rockville, MD, USA; email: natalia.martinez@nih.gov
[1] Shen, M et al. Quantitative high-throughput phenotypic screening of pediatric cancer cell lines identifies multiple opportunities for drug repurposing. Oncotarget 2017 Dec 19;9(4):4758-4772. PMID 29435139.
The cells were obtained from University of North Carolina (UNC), Pediatric Preclinical Testing Program (PPT), and Coriell Institute (CI).
qHTS cell viability assay:
Cells were assayed in growth media at a density of 500-1,000 cells/well. Five microliters of cells were dispensed into 1,536-well, white, solid-bottom, TC-treated plates (Greiner Bio One) using a multidrop dispenser and incubated at 37 degrees C, 5% CO2, under a humidified atmosphere for 5 hours. Twenty-three nanoliters of compounds and controls (neutral control DMSO or positive control bortezomib at final concentration of 2.3 µM) were subsequently transferred by Kalypsys pintool. For primary screens, the MIPE collection was tested at 11-point dilutions (final concentrations range from 0.78 nM to 46 µM) and the NPC collection at 8-point dilutions (final concentrations range from 0.59 nM to 46 µM). Compounds tested in follow-up screens were assayed at 11-point dilutions. Cells were incubated for 48 hours, followed by addition of 3 µL of CellTiter-Glo (Promega). After a 15 min incubation at room temperature, samples were analyzed for luminescence intensity using a ViewLux High-throughput CCD imager equipped with clear filters.
% is set by controls: 0 for no effect and ±100 for the full control effect.

SMILES | Potency | activity change, negative = cytotoxic
Cc1[nH]c(=O)c(C#N)cc1-c1ccncc1 | inactive | –
NC(=O)c1ccc(-c2nc(-c3ccc4c(c3)OCCO4)c(-c3ccccn3)[nH]2)cc1 | – | 2.6%
COc1ccc(-c2c(-c3ccc(O)cc3O)n[nH]c2C)cc1 | – | 11.3% [at 92.7 µM]
Fc1ccc(Cl)cc1-c1nc(Nc2ccncc2)c2nccnc2n1 | – | 9.41%
N#CC[C@H](C1CCCC1)n1cc(-c2ncnc3[nH]ccc23)cn1 | – | 0.596%
CCC(C)n1ncn(-c2ccc(N3CCN(c4ccc(OC[C@H]5CO[C@](Cn6cncn6)(c6ccc(Cl)cc6Cl)O5)cc4)CC3)cc2)c1=O (stereo not given in full) | inactive | –
C[C@]1(c2nc3c(C(N)=O)cccc3[nH]2)CCCN1 | – | -18.1%
Clc1ccc(Nc2nnc(Cc3ccncc3)c3ccccc23)cc1 | – | -0.694%
CCN(c1ccccc1)c1cc(NC)[n+](C)c(C)n1 | – | 3.64%
C1COC(NC(C2CC2)C2CC2)=N1 | inactive | –
Cc1cc2c(C(C)C)c(O)c(O)c(C=O)c2c(O)c1-c1c(C)cc2c(C(C)C)c(O)c(O)c(C=O)c2c1O | inactive | –
CCn1c(-c2nonc2N)nc2cnc(Oc3cccc(NC(=O)c4ccc(OCCN5CCOCC5)cc4)c3)cc21 | – | 3.68%
COc1ccc(-c2oc3cc(OC)ccc3c2C(=O)c2ccc(C#N)cc2)cc1 | – | 5.12%
CCOC(=O)N1CCC(=C2c3ccc(Cl)cc3CCc3cccnc32)CC1 | inactive | –
CN(C)C(=O)c1ccc(S(=O)(=O)c2ccc(NC(=O)[C@@](C)(O)C(F)(F)F)c(Cl)c2)cc1 | – | -7.24%
C[C@]12CC[C@H](O)CC1=CC[C@@H]1[C@H]2CC[C@]2(C)C(c3cccnc3)=CC[C@H]12 | – | 5.06% [at 16.1 µM]
CC1(C)Cc2c(-c3ccccc3)c(-c3ccc(Cl)cc3)c(CC(=O)O)n2C1 | – | 5.03%
CCN(CC)CCCC(C)Nc1nc(C)cc(Nc2ccc3nc(C)cc(N)c3c2)n1 (stereo not given) | – | 1.76%
Cc1c(C)c2c(c(C)c1O)CCC(C)(COc1ccc(CC3SC(=O)NC3=O)cc1)O2 (stereo not given) | inactive | –
Cc1ccc(NC(=O)c2cccc(C(C)(C)C#N)c2)cc1Nc1ccc2ncn(C)c(=O)c2c1 | – | 4.38%

SMILES | Potency | activity change, negative = cytotoxic
Cc1cc2c(F)c(Oc3ncnn4cc(OC[C@@H](C)O)c(C)c34)ccc2[nH]1 | – | -8.75%
NC(N)=NC(=O)c1nc(Cl)c(N)nc1N | inactive | –
CS(=O)(=O)c1ccc(C(=O)Nc2ccc(Cl)c(-c3ccccn3)c2)c(Cl)c1 | – | -14%
COc1cc(Oc2ccnc3cc(OC)c(OC)cc23)ccc1NC(=O)NC(C)c1nccs1 (stereo not given) | – | -5.44%
CCOc1cc(C=C2C(=O)N(c3ccccc3)N=C2C)cc(Cl)c1OCC(=O)OC | – | -2.96%
CC(C)(Sc1ccc(CCN(CCCCC2CCCCC2)C(=O)NC2CCCCC2)cc1)C(=O)O | – | 4.89%
Cc1n[nH]c(C)c1Cc1sc2c(c1C(=O)N1C[C@H](O)CO1)c(=O)n(C)c(=O)n2CC(C)C | – | 3.77%
OCCC#Cc1nc(-c2ccc(F)cc2)c(-c2ccncc2)n1CCCc1ccccc1 | – | 7.34%
NCCCC(N)(C(=O)O)C(F)F (stereo not given) | – | 4.28%
Cc1ccnc(NS(=O)(=O)c2ccc(NC(=O)Nc3ccc(S(=O)(=O)Nc4nccc(C)n4)cc3)cc2)n1 | – | 21.3%
O=C(O)[C@@H](c1ccc(OCc2ccc3ccccc3n2)cc1)C1CCCC1 | – | -1.71%
Cn1cnc([N+](=O)[O-])c1Sc1ncnc2nc[nH]c12 | inactive | –
CNC(=O)c1ccc(C)c(-n2c(C)cc(OCc3ccc(F)cc3F)c(Br)c2=O)c1 | – | 1.54%
CCC(C)(C)C(=O)O[C@H]1C[C@@H](C)C=C2C=C[C@H](C)[C@H](CC[C@@H]3C[C@@H](O)CC(=O)O3)[C@H]21 | – | -19.2%
C[C@]12CCC(=O)C=C1CC[C@@H]1[C@@H]2[C@@H](O)C[C@@]2(C)[C@H]1CC[C@]2(O)C(=O)CO | – | -7.33%
CCOc1ccc(Cc2cc([C@@H]3O[C@H](CO)[C@@H](O)[C@H](O)[C@@H]3O)ccc2Cl)cc1 | – | -5.19%
Cc1cnc(Nc2ccc(OCCN3CCCC3)cc2)nc1Nc1cccc(S(=O)(=O)NC(C)(C)C)c1 | – | 9.97%
CNC[C@H](O)c1cccc(O)c1 | inactive | –
Cc1cccc(-c2nn(C(=S)Nc3ccccc3)cc2-c2ccnc3ccccc23)n1 | – | 24.4%
O=c1[nH]cnc2[nH]ncc12 | inactive | –
